High-throughput results: PubChem BioAssay, several laboratories
MsrA inh: bovine MsrA inhibition; purified bovine MsrA, absorbance read-out; 360,000 compounds, 0.75% hits; inhibition, % at 15.5 µM; AID 651718
MsrA act: activates bovine MsrA enzyme; 360,000 compounds, 0.3% hits; purified bovine MsrA, absorbance read-out; activation, % at 10.6 µM; AID 602163; in the data active means activation above about 7.5%
SMARCA2 act: SMARCA2 function activation, primary screen | activation, % at 9.1 µM | MG213 cells, MMTV-luciferase reporter, dexamethasone, overnight | 370,000 compounds, 1% hits; in the data active means activation above about 7.8%
ABCB6 inh MLPCN: inhibitors of human ABC transporter ABCB6. fluorescence ratio to DMSO, % at 10 µM. K562-ABCB6 porphyrin accumulation, flow cytometry, 1 h; hits give low values. AID 602162. 360,000 compounds, 0.19% hits. Q9NP58;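 active means fluorescence ratio to DMSO below 75%, the collection mean minus 3 SD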;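 further: signal is porphyrin accumulated inside mitochondria; lower ratio means ABCB6 inhibition with less porphyrin fluorescence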
MsrA inh confirm: confirmation of bovine MsrA inhibitors; AID 651822; purified bovine MsrA, absorbance read-out; 2,300 compounds, 41% hits; inhibition, % at 15.5 µM; shares compounds with MsrA inh;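 further: coupled to thioredoxin reductase with NADPH and selenocystamine and DMSO as substrate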
Large screens that a line does not name were inactive (follow-up assays come after a bar, where shown). Shown are actives, neighbours in structure and some others; about 2.1% of the full set was active somewhere. Unless noted, no stated cut-off is given here; in the data, active means inhibition above about 4.5%; inactive means the rest.

COc1cccc(CC2CC(=O)N(CCc3ccc4c(c3)OCO4)C2=O)c1 (centres undefined)	none
CNc1ncnc(Sc2nc(N)nc3nc[nH]c23)c1[N+](=O)[O-]	MsrA inh 5.3 | MsrA inh confirm 5.5
O=C(NC(=S)Nc1ccccc1N1CCOCC1)c1ccco1	MsrA inh 8.0 | MsrA inh confirm inactive
O=C(Nc1ccc2nc(-c3cccs3)[nH]c2c1)c1ccco1	MsrA inh 4.7 | MsrA inh confirm inactive
Nc1nc(N)c2sc3nc(C(F)(F)F)cc(C(F)(F)F)c3c2n1	MsrA inh 7.5 | MsrA inh confirm inactive
CC(C)Cn1cc(C(=O)NCCCN2CCCC2=O)c2c3ccccc3n(C)c2c1=O	MsrA inh 4.9 | MsrA inh confirm inactive
Cc1nc2nc(-c3cccs3)[nH]c2cc1Br	MsrA inh 7.0 | MsrA inh confirm inactive
C[C@@H]1C[C@@H]2O[C@H]2CCCCC(=O)Cc2cc(O)cc(O)c2C(=O)O1	none (no result: MsrA inh, MsrA act, ABCB6 inh MLPCN)
Cc1ccc(-c2n[nH]c(=S)n2/N=C/c2sccc2C)cc1	MsrA inh 4.7 | MsrA inh confirm inactive
Cc1cccc(CNC(=S)OC2CCC23CCC(c2ccccc2)CC3)c1 (centres undefined)	none (no result: MsrA inh, MsrA act, ABCB6 inh MLPCN)
Cc1nc(NCc2ccco2)c2c(C)c(C)sc2n1	none
CCCc1nc(SCc2ccccn2)c2c(=O)n(C)c(=O)n(C)c2n1	MsrA inh 10.9 | MsrA inh confirm 9.2
COc1ccccc1NS(=O)(=O)c1ccc(N/N=C/c2ccccc2OCC(=O)O)c([N+](=O)[O-])c1	MsrA inh 5.4 | MsrA inh confirm inactive
COc1cc(OC)c(OC)cc1/C=N/NC(=S)NCCN1CCOCC1	MsrA inh 5.1 | MsrA inh confirm inactive
Cc1cc(N2CCN(CCO)CC2)n2nc(C)nc2n1	none (no result: MsrA inh, MsrA act, ABCB6 inh MLPCN)
CC(=O)Nc1nc2ncccn2c1-c1ccc(F)c(F)c1	none (no result: MsrA inh, MsrA act, ABCB6 inh MLPCN)
Cc1cc(=O)[nH]c2c(C)cc(S(=O)(=O)Nc3ccc(O)cc3)cc12	MsrA inh 9.2 | MsrA inh confirm 4.7
CCOc1ccc(CCNC(=O)c2cc3ccsc3n2C)cc1OC	none (no result: MsrA inh, MsrA act, ABCB6 inh MLPCN)
COC(=O)[C@]12C[C@H](CC(=O)N3CCC(c4ccccc4)CC3)C(=O)N(Cc3ccco3)C1=C[C@H](C1CCCC1)O[C@@H]2C	none (no result: MsrA inh, MsrA act, ABCB6 inh MLPCN)
CC(Oc1cc2oc(=O)c3c(c2cc1Cl)CCCC3)C(=O)NCc1cccnc1 (centres undefined)	none
COc1cccc(-c2nnc3n2N=C(c2ccc(Cl)cc2)CS3)c1	none (no result: MsrA inh, MsrA act, ABCB6 inh MLPCN)
COc1ccc(/C(O)=C(\C#N)c2nc3ccccc3n2C)cc1OC	MsrA inh 6.9 | MsrA inh confirm 6.0
Nc1c(Cl)ncnc1N/N=C/c1ccnc2ccccc12	none
CCOC(=O)N1CCN(C(=O)C[C@H]2C[C@@]3(C(=O)OC)C(=C[C@H](COCc4ccccc4)O[C@@H]3C)N(Cc3ccc(Cl)cc3Cl)C2=O)CC1	none (no result: MsrA inh, MsrA act, ABCB6 inh MLPCN)
COc1ccccc1OCc1nc2ccccc2[nH]1	none
COc1ccc(/C=C/C(=O)O/N=C(\N)c2ccccn2)cc1OC	MsrA inh 4.8 | MsrA inh confirm inactive
CCCC/C=C1/[C@H](c2ccc(Cl)cc2)N(Cc2ccc3c(c2)OCO3)C2=N[C@H](c3ccccc3)CC(=O)N21	none (no result: MsrA inh, MsrA act, ABCB6 inh MLPCN)
COc1cc(/C=C/C(=O)NC(=O)c2ccccc2O)ccc1O	MsrA inh 5.6 | MsrA inh confirm inactive
Cn1c(/C(C#N)=C/Nc2ccccn2)nc2ccccc21	MsrA inh 6.8 | MsrA inh confirm inactive
CCn1c(O)c(N=NC(=O)CNC(=O)c2ccco2)c2ccccc21	none
Cc1ccc(-c2cc(C(=O)O)c3ccccc3n2)s1	MsrA inh 5.4 | MsrA inh confirm inactive
CSc1nc2sc3c(c2c2nnnn12)CCCC3	MsrA inh 12.3 | MsrA inh confirm 17.2
CCOC(=O)c1c(C)[nH]c(C)c1S(=O)(=O)NCCc1sccc1C	none
COC(=O)c1ccccc1-c1ccc(/C=N/NC(N)=O)o1	none
CC(C)(C)C(=O)OC12CCCN(C1)/C(=C/c1ccncc1)C2 (centres undefined)	none (no result: MsrA inh, MsrA act, ABCB6 inh MLPCN)
CC(=O)Nc1c(-c2cc(=O)oc3cc(C)ccc23)oc2ccccc12	MsrA inh 4.9 | MsrA inh confirm inactive
COc1ccc(/C=N/NC(=O)c2ccc(CN3c4cccc5cccc(c45)S3(=O)=O)cc2)cc1	MsrA inh 5.0 | MsrA inh confirm 5.2
O=C1CS/C(=N/N=C/c2cccs2)N1	MsrA inh 6.4 | MsrA inh confirm inactive
O=C(Nc1cccc(C(=O)O)c1)/C(=C\c1ccc2c(c1)OCO2)NC(=O)c1ccc(Br)o1	none
COc1ccc(/C=C/C(=O)O)cc1	none
